# Measurements from PubChem BioAssay (EPA / NIEHS).
# The source made the active and inactive calls. The calls were made as follows: active = hit-call score of the fitted dose curve at least 0.9, where 1 is the maximum; inactive = score below 0.9.
# Tests used:
# Settings in all cases: mRNA level, 48 h; actives raise or lower the signal
# [1] = read-out: Alkaline Phosphatase, Placental (ALPP) gene, ALPP (gene 250); assay: LTEA_HepaRG_ALPP: Life Technologies and Expression Analysis (LTEA) Assay for Alkaline Phosphatase, Placental (ALPP) gene using HepaRG (AID 2283468)
# Outline: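 HepaRG cells plated 48 h, then exposed in duplicate for 48 h in serum-free induction medium to 8-point half-log series from 100 uM in 0.5% DMSO. ALPP mRNA by TaqMan qRT-PCR, normalized to ACTB/GAPDH/POLR2A; bidirectional fit versus DMSO.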
# [2] = read-out: Bcl-2 (BAD) gene, BAD (gene 572); assay: LTEA_HepaRG_BAD: Life Technologies and Expression Analysis (LTEA) Assay for Bcl-2 (BAD) gene using HepaRG (AID 2283469)
# Outline: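 Read-out: qRT-PCR of BAD mRNA, normalized to three housekeeping genes. Human HepaRG cultures got 48 h chemical exposure in 0.5% DMSO, duplicate eight-point half-log series topping at 100 uM. Gain or loss of signal fitted versus DMSO vehicle.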
# [3] = read-out: Bcl-2 (BAX) gene, BAX (gene 581); assay: LTEA_HepaRG_BAX: Life Technologies and Expression Analysis (LTEA) Assay for Bcl-2 (BAX) gene using HepaRG (AID 2283470)
# Outline: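 qRT-PCR read-out of BAX mRNA, normalized to three housekeeping genes, after 48 h chemical exposure of human HepaRG cells in serum-free induction medium; eight-point half-log series, top 100 uM, 0.5% DMSO vehicle; bidirectional fit versus DMSO.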
# [4] = read-out: adenosine kinase (ADK) gene, ADK (gene 132); assay: LTEA_HepaRG_ADK: Life Technologies and Expression Analysis (LTEA) Assay for adenosine kinase (ADK) gene using HepaRG (AID 2283471)
# Outline: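 Read-out is ADK transcript level measured by qRT-PCR and normalised to three housekeeping genes. Cells are human HepaRG, dosed for 48 h at up to 100 uM in 0.5% DMSO. Gain or loss of signal is fitted against DMSO controls.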
# [5] = read-out: Alpha-fetoprotein (AFP) gene, AFP (gene 174); assay: LTEA_HepaRG_AFP: Life Technologies and Expression Analysis (LTEA) Assay for Alpha-fetoprotein (AFP) gene using HepaRG (AID 2283472)
# Outline: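 qRT-PCR (Fluidigm TaqMan) readout of AFP transcript, normalized to three housekeeping genes, fitted bidirectionally against 0.5% DMSO baseline. HepaRG cells received chemicals for 48 h in serum-free induction medium, top concentration 100 uM, half-log steps.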
# [6] = read-out: BCL2L11 (gene 10018); assay: LTEA_HepaRG_BCL2L11: Life Technologies and Expression Analysis (LTEA) Assay for Bcl-2 (BCL2L11) gene using HepaRG (AID 2283473)
# Outline: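 Differentiated human HepaRG cells were exposed 48 h in serum-free induction medium to eight half-log concentrations up to 100 uM in 0.5% DMSO, in duplicate. BCL2L11 mRNA was quantified by TaqMan qRT-PCR, normalized to ACTB, GAPDH and POLR2A; induction or repression fitted versus DMSO.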
# [7] = read-out: Apolipoprotein A-V (APOA5) gene, APOA5 (gene 116519); assay: LTEA_HepaRG_APOA5: Life Technologies and Expression Analysis (LTEA) Assay for Apolipoprotein A-V (APOA5) gene using HepaRG (AID 2283474)
# Outline: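 Differentiated HepaRG cells in serum-free induction medium, exposed 48 h in duplicate to eight half-log concentrations topping at 100 uM (0.5% DMSO). APOA5 mRNA by Fluidigm TaqMan qRT-PCR, normalized to ACTB, GAPDH and POLR2A; bidirectional fit versus DMSO.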
# [8] = read-out: Apoptosis regulator Bcl-2 (Homo sapiens) (UniProt P10415); assay: LTEA_HepaRG_BCL2: Life Technologies and Expression Analysis (LTEA) Assay for Bcl-2 gene using HepaRG (AID 2283475)
# Outline: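 qRT-PCR read-out (Fluidigm TaqMan) of BCL2 transcript, normalised to three housekeeping genes, after 48 h chemical exposure of HepaRG cells; 8-point half-log series, top 100 uM, 0.5% DMSO vehicle. Gain or loss of signal fitted relative to DMSO baseline.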
# [9] = read-out: Bcl-2 (BID) gene, BID (gene 637); assay: LTEA_HepaRG_BID: Life Technologies and Expression Analysis (LTEA) Assay for Bcl-2 (BID) gene using HepaRG (AID 2283476)
# Outline: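 HepaRG, 48 h exposure, 8-pt half-log series, top 100 uM, 0.5% DMSO vehicle, duplicates. Readout: BID mRNA by TaqMan qRT-PCR; housekeeping-normalized; bidirectional curve fit vs DMSO baseline.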
# [10] = read-out: Caspase-3 (Homo sapiens) (UniProt P42574); assay: LTEA_HepaRG_CASP3: Life Technologies and Expression Analysis (LTEA) Assay for cysteine-aspartic acid protease (CASP3) using HepaRG (AID 2283477)
# Outline: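 Differentiated HepaRG cells, plated 48 h, were treated in duplicate in serum-free induction medium for 48 h with eight half-log concentrations up to 100 uM in 0.5% DMSO. CASP3 mRNA measured by qRT-PCR, normalized to ACTB, GAPDH, POLR2A.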
# [11] = read-out: Cytochrome P450 (CYP24A1), CYP24A1 (gene 1591); assay: LTEA_HepaRG_CYP24A1: Life Technologies and Expression Analysis (LTEA) Assay for Cytochrome P450 (CYP24A1) using HepaRG (AID 2283478)
# Outline: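 HepaRG cells plated 48 h, then exposed in duplicate in serum-free induction medium for 48 h to 8-point half-log series from 100 uM in 0.5% DMSO. CYP24A1 mRNA by Fluidigm qRT-PCR, normalized to ACTB, GAPDH, POLR2A; bidirectional fit versus DMSO.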
# [12] = read-out: Cytochrome P450 (CYP1A2), CYP1A2 (gene 1544); assay: LTEA_HepaRG_CYP1A2: Life Technologies and Expression Analysis (LTEA) Assay for Cytochrome P450 (CYP1A2) using HepaRG (AID 2283479)
# Outline: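 Differentiated human HepaRG cells in serum-free induction medium exposed 48 hours in duplicate to 8 half-log concentrations from 100 uM, 0.5% DMSO. CYP1A2 mRNA quantified by qRT-PCR, normalized to ACTB, GAPDH and POLR2A; bidirectional fitting versus DMSO.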
# [13] = read-out: cysteine-aspartic acid protease (CASP8), CASP8 (gene 841); assay: LTEA_HepaRG_CASP8: Life Technologies and Expression Analysis (LTEA) Assay for cysteine-aspartic acid protease (CASP8) using HepaRG (AID 2283480)
# Outline: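 CASP8 transcript measured by TaqMan qRT-PCR with ACTB/GAPDH/POLR2A normalization, after 48 h chemical exposure of HepaRG cells in serum-free induction medium. Eight concentrations, top 100 uM, half-log steps, 0.5% DMSO vehicle; fits in both directions versus DMSO.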
# [14] = read-out: Cytochrome P450 (CYP2B6), CYP2B6 (gene 1555); assay: LTEA_HepaRG_CYP2B6: Life Technologies and Expression Analysis (LTEA) Assay for Cytochrome P450 (CYP2B6) using HepaRG (AID 2283481)
# Outline: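 Differentiated human HepaRG cells in serum-free induction medium, dosed in duplicate for 48 h over 8 half-log concentrations topping at 100 uM (0.5% DMSO). CYP2B6 mRNA measured by TaqMan qRT-PCR, normalized to ACTB, GAPDH, POLR2A; bidirectional fit versus DMSO.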
# [15] = read-out: Cytochrome P450 2C19 (Homo sapiens) (UniProt P33261); assay: LTEA_HepaRG_CYP2C19: Life Technologies and Expression Analysis (LTEA) Assay for CYP2C19 using HepaRG (AID 2283482)
# Outline: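 Differentiated HepaRG cells in serum-free induction medium exposed 48 h in duplicate, 8 concentrations from 100 uM by half-log steps in 0.5% DMSO. CYP2C19 mRNA measured by TaqMan qRT-PCR, normalized to ACTB, GAPDH, POLR2A. Bidirectional fit versus DMSO.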
# [16] = read-out: CYP2C8 (gene 1558); assay: LTEA_HepaRG_CYP2C8: Life Technologies and Expression Analysis (LTEA) Assay for CYP2C8 using HepaRG (AID 2283483)
# Outline: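 CYP2C8 expression measured by TaqMan qRT-PCR and normalized to three housekeeping genes. HepaRG cultures were treated for 48 h with an eight-point half-log series topping at 100 uM, vehicle 0.5% DMSO, duplicates; fitted both directions against DMSO.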
# [17] = read-out: CYP2C9 (gene 1559); assay: LTEA_HepaRG_CYP2C9: Life Technologies and Expression Analysis (LTEA) Assay for CYP2C9 using HepaRG (AID 2283484)
# Outline: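 CYP2C9 transcript level, quantified by TaqMan qRT-PCR against three housekeeping genes, was fitted bidirectionally relative to 0.5% DMSO. HepaRG cultures were treated 48 h, in duplicate, at eight half-log concentrations topping at 100 uM.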
# [18] = read-out: CYP2E1 (gene 1571); assay: LTEA_HepaRG_CYP2E1: Life Technologies and Expression Analysis (LTEA) Assay for CYP2E1 using HepaRG (AID 2283485)
# Outline: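 CYP2E1 transcript was measured by TaqMan qRT-PCR in human HepaRG cultures after 48 h chemical exposure (top 100 uM, half-log steps, 0.5% DMSO vehicle). Housekeeping-gene normalization; gain or loss fitted relative to DMSO baseline.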
# [19] = read-out: CYP4A11 (gene 1579); assay: LTEA_HepaRG_CYP4A11: Life Technologies and Expression Analysis (LTEA) Assay for CYP4A11 using HepaRG (AID 2283486)
# Outline: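 Differentiated HepaRG cells, 48 h after plating, exposed in duplicate for 48 h to 8 half-log concentrations up to 100 uM in 0.5% DMSO in serum-free induction medium. CYP4A11 mRNA measured by TaqMan qRT-PCR, normalized to ACTB, GAPDH and POLR2A.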
# Sequence of Caspase-3 (Homo sapiens) (P42574 whole entry, looked up): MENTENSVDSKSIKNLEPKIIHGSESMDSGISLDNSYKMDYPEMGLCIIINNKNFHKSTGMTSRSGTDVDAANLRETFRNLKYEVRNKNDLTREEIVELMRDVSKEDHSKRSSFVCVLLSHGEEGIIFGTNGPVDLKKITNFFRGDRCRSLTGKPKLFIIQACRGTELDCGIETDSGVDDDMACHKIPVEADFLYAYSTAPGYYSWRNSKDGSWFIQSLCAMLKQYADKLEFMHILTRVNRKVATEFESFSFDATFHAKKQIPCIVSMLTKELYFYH
# Sequence of Apoptosis regulator Bcl-2 (Homo sapiens) (P10415 whole entry, looked up): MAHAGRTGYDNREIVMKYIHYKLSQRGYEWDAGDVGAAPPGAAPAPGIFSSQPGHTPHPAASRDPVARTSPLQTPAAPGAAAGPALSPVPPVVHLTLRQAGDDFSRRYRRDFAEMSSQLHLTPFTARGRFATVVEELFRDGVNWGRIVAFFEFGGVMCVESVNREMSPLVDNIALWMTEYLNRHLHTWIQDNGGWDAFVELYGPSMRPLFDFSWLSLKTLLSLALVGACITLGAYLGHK
# Sequence of Cytochrome P450 2C19 (Homo sapiens) (P33261 whole entry, looked up): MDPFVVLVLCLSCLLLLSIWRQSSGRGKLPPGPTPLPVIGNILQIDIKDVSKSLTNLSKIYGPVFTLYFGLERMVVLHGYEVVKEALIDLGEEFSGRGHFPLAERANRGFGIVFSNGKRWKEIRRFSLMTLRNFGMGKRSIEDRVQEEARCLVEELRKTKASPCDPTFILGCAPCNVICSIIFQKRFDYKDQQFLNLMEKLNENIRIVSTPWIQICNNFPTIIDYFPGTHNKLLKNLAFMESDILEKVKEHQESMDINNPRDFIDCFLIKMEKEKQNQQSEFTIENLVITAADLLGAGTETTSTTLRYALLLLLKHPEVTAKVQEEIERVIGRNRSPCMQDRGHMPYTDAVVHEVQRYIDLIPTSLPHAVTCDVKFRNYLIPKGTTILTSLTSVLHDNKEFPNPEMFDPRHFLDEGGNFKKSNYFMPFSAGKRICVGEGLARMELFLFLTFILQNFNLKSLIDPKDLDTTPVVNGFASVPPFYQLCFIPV
compound,measurement,setting,value
CC(=O)CC(C)(C)O,outcome,[1],inactive
same,outcome,[2],inactive
same,outcome,[3],inactive
same,outcome,[4],inactive
same,outcome,[5],inactive
same,outcome,[6],inactive
same,outcome,[7],inactive
same,outcome,[8],inactive
same,outcome,[9],inactive
same,outcome,[10],inactive
same,outcome,[11],inactive
same,outcome,[12],inactive
same,outcome,[13],inactive
same,outcome,[14],inactive
same,outcome,[15],inactive
same,outcome,[16],inactive
same,outcome,[17],inactive
same,outcome,[18],inactive
same,outcome,[19],inactive
CCc1ccc(CCOc2ccc(CC3SC(=O)NC3=O)cc2)nc1 (centres undefined),AC50,[1],38.2 µM (active)
same,outcome,[2],inactive
same,outcome,[3],inactive
same,outcome,[4],inactive
same,outcome,[6],inactive
same,AC50,[7],84.6 µM (active)
same,AC50,[8],72.6 µM (active)
same,outcome,[9],inactive
same,outcome,[10],inactive
same,outcome,[11],inactive
same,AC50,[12],31.6 µM (active)
same,outcome,[13],inactive
same,AC50,[14],92.5 µM (active)
same,AC50,[16],88.4 µM (active)
same,AC50,[17],77.6 µM (active)
same,AC50,[18],48.5 µM (active)
same,AC50,[19],85.9 µM (active)
c1ccc2cc3c(ccc4ccccc43)cc2c1,outcome,[1],inactive
same,outcome,[2],inactive
same,outcome,[3],inactive
same,outcome,[4],inactive
same,AC50,[5],25.9 µM (active)
same,AC50,[6],7.02 µM (active)
same,AC50,[7],15.9 µM (active)
same,outcome,[8],inactive
same,outcome,[9],inactive
same,outcome,[10],inactive
same,outcome,[11],inactive
same,AC50,[12],1.99 µM (active)
same,outcome,[13],inactive
same,AC50,[14],9.39 µM (active)
same,AC50,[15],15.2 µM (active)
same,AC50,[16],13.7 µM (active)
same,AC50,[17],11.8 µM (active)
same,AC50,[18],22.3 µM (active)
same,AC50,[19],32.8 µM (active)
C[C@@H]1C[C@H]2[C@@H]3CCC4=CC(=O)C=C[C@]4(C)[C@@]3(F)[C@@H](O)C[C@]2(C)[C@@]1(O)C(=O)COP(=O)(O)O,outcome,[1],inactive
same,outcome,[2],inactive
same,outcome,[3],inactive
same,outcome,[4],inactive
same,outcome,[5],inactive
same,outcome,[6],inactive
same,outcome,[7],inactive
same,outcome,[8],inactive
same,outcome,[9],inactive
same,outcome,[10],inactive
same,outcome,[11],inactive
same,outcome,[12],inactive
same,outcome,[13],inactive
same,outcome,[14],inactive
same,outcome,[15],inactive
same,outcome,[16],inactive
same,outcome,[17],inactive
same,AC50,[18],25 µM (active)
same,outcome,[19],inactive
